Measurements: PubChem BioAssay (NCI)
The panel holds about 83,000 compounds, 20% with a hit somewhere; the sample as a whole holds those more often.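 For each line, cells grew in 96-well plates with the test compound present at a single concentration for 48 hours.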 Values without a mark were called inactive. Activity calls are given as the source filed them. Rule for the calls: active = growth percent below 10; inactive = the rest.

These compounds were tested on MDA-MB-468 breast (assay: NCI-60 one-dose screen, 48 h (100 = growth as untreated, 0 = no growth, -100 = all killed)). Conditions: 10 µM unless noted.

Structure (SMILES)	growth
COc1cc2c(cc1[N+](=O)[O-])-c1ccc([N+](=O)[O-])cc1/C2=N\O	49.4%
CC[C@H](Nc1nc(N)nc(C2CC2)c1C#N)c1nc2cccc(NCc3ccc(C(=O)NO)cc3)c2c(=O)n1-c1ccccc1	-23% (active)
COc1ccc(C(=O)/C=C/c2ccccc2)cc1S(N)(=O)=O	66.1%
O=C(O)CC(Cl)C(Cl)CC(=O)O (centres undefined)	114%
